# Hits are enriched below; roughly 21% of the tested compounds scored in any of these assays.
# NS1 function inh: qHTS Assay for Inhibitors of Influenza NS1 Protein Function. Potency, µM (highest dose often 46.1 µM), inactives show top-dose activity, positive = more growth. 0.4% of 270,000 active. AID 2326, 2010; calls by dose curve; further: potency means the concentration at half of the fitted maximal effect; actives are rising curves; nearly all actives have a fitted effect of over 50% in size
#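 Growth recovery, yeast-based: influenza A NS1 expressed in S. cerevisiae causes slow growth, and suppressors are detected by OD600. The parent strain without NS1 is used as positive control.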
# CHX counter: Cycloheximide Counterscreen for Small Molecule Inhibitors of Shiga Toxin. cell reporter, cycloheximide protein synthesis inhibition counterscreen. 12% of 300,000 active. max response, %; in the data active means max response mostly above about 13%, no sharp cut-off; inactive means mostly below about 14%; further: read at 38.3 µM for the half of the compounds with a filed dose; 0% is about no effect
# SARS PLpro yeast: qHTS of Yeast-based Assay for SARS-CoV PLP | Potency, µM (doses to about 32.9 µM), inactives show at the top dose activity, positive = growth rescue, actives largely listed as activators | S. cerevisiae expressing SARS-CoV PLpro, growth rescue | 0.19% of 330,000 active; calls by dose curve; further: potency means the concentration at half of the fitted maximal effect; 0% is about no effect; nearly all actives have a fitted effect of over 55% in size
# Pf growth 96h: Primary qHTS for delayed death inhibitors of the malarial parasite plastid, 96 hour incubation | Potency, µM (highest dose often 28.7 µM), without a hit: top-dose activity change, negative = inhibition, most hits filed as inhibitors | 6.9% of 320,000 active | P. falciparum luciferase reporter growth, 96 h; further: potency means the concentration at half of the fitted maximal effect; on the % scale 0 is the no-effect control and ±100 the full control effect
#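 P. falciparum expressing integrated firefly luciferase grown in erythrocytes (2% hematocrit, 0.05% parasitemia final) with compounds for 96 hours at 37 C, 5% CO2. Growth inhibition read as loss of luminescence after adding luciferase detection reagent.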
# Pf growth 48h: Primary qHTS for delayed death inhibitors of the malarial parasite plastid, 48 hour incubation; Potency, µM (highest dose often 28.7 µM), inactives show at the top dose activity change, negative = inhibition, actives largely listed as inhibitors; 5.9% of 310,000 active; P. falciparum luciferase growth in erythrocytes, 48 h; AID 504832, 2011; further: potency means the concentration at half of the fitted maximal effect; on the % scale 0 is the no-effect control and ±100 the full control effect
#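 Compounds are pin-transferred into medium, infected erythrocytes (2% hematocrit, 0.1% parasitemia final) are added, and plates sit one parasite generation at 37 C in 5% CO2. Detection reagent is then added and luminescence measured.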
# Shiga inhibitor: A qHTS for Small Molecule Inhibitors of Shiga Toxin; 9.2% of 290,000 active; inhibition, % at 38.7 µM; Vero cells, Shiga toxin protein synthesis inhibition reporter; in the data active means inhibition mostly above about 28%, no sharp cut-off; inactive means mostly below about 43%; further: 0% is about no effect
# * marks the source's active call; other numbers are inactive results; ? = inconclusive; . = no result given; ! = not active in a repeat; [ ] = another dose, or the depositor's remark. Unless noted, the call rests on the fitted dose curve; in most records, active means well fitted inhibition curve with a large enough effect; inconclusive means small, poorly fitted or top-dose-only effect, or another doubt; inactive means no such curve, though single readings can be large or run the other way.
SMILES,NS1 function inh,CHX counter,SARS PLpro yeast,Pf growth 96h,Pf growth 48h,Shiga inhibitor
Cc1nnc(N/N=C/c2ccccc2O)n1N,.,17.5*,-4.3%,4.3%,-1.8%,30.8*
COc1ccccc1-n1cc(CN2CCCC(CO)(Cc3cccc(Cl)c3)C2)cn1 (configuration not stated),0.3%,-2.0,-0.1%,1.1%,0.0%,10.3
O=C(Nc1ccc(-c2noc(-c3ccccc3F)n2)cc1)c1cccs1,-8.2%,45.9*,3.5%,9.28µM*,16.3%,71.3*
CCSc1nnc(-c2ccc(Cl)cc2)c2ccccc12,0.7%,-3.8,0.1%,0.0928µM*,?,-15.9
O=C(NC(Cc1ccccc1)c1nc2ccccc2[nH]1)C1CC(=O)N(c2ccc3c(c2)OCCO3)C1 (configuration not stated),-10.0%,12.6,-4.2%,2.94µM*,0.0%,22.7
Cc1nc(-c2ccc(F)cc2)c(CC(=O)N2CCN(S(=O)(=O)c3ccccc3Br)CC2)s1,13.3%,-2.9,-0.8%,8.28µM*,?,14.1
O=C(CC1(O)C(=O)N(Cc2cccc3ccccc23)c2ccccc21)c1cccnc1 (configuration not stated),-4.4%,-0.8,-8.3%,3.7µM*,.,-9.9
CC(C)Oc1ccc(C(=O)Nc2cccc3cccnc23)cc1,-2.4%,26.9*,-4.6%,-9.2%,21.7%,59.3*
c1ccc(C2CN3CCSC3=N2)cc1 (configuration not stated),?,-1.5,1.1%,1.9µM*!,2.69µM*!,-8.0
CCCCCCCCn1c(=O)c(C(=O)OC)c(N)c2ccccc21,-81.3%,-2.3,-4.4%,?,14.7µM*,8.5
COc1ccc(-c2noc(CN(C)C(=O)CCN3C(=O)[C@H]4CC=CC[C@H]4C3=O)n2)cc1,-12.0%,6.0,-0.1%,?,?,13.2
CC(C)(C)C(=O)O/N=C(\N)c1ccc(-c2csnn2)cc1,0.3%,44.6*,-1.1%,276.3%,309.0%,78.3*
O=C(Nc1ccc([N+](=O)[O-])cc1)Nc1ccc2c(c1)OCCO2,.,55.0*,4.8%,-9.9%,181.5%,128.8*
COC(=O)C1C(=O)C2=C(CC1C)NC(C)=C(C(=O)OC1CCCCC1)C2c1ccc(N(C)C)cc1 (configuration not stated),-12.2%,5.5,-3.0%,36.8%,5.86µM*,16.2
COc1ccccc1/C=C/c1ccc2cccc(O)c2n1,-64.4%,40.1*,-1.3%,35.3%,-10.6%,82.3*
O=c1[nH]c(CSc2cccc[n+]2[O-])nc2ccccc12,-64.9%,3.2,-6.7%,?,13.1µM*,12.9
c1cc(-c2noc(-c3ccc4c(c3)OCO4)n2)ccn1,11.0%,.,.,.,.,.
CS(=O)(=O)c1ccc2nc(NC(=O)c3cccs3)sc2c1,-7.9%,-1.8,-11.1%,146.2%,41.3%,8.9
CCN(CC)S(=O)(=O)c1ccc(Cl)c(C(=O)Oc2cccc(-c3cnc4ccccc4n3)c2)c1,-8.2%,30.8*,.,104.6%,108.9%,81.2*
COc1ccc(N(C(=O)CNC(=O)c2cccs2)C(C(=O)NCC2CCCO2)c2ccccc2)cc1 (configuration not stated),6.1%,-3.3,0.1%,40.8%,-28.7%,-13.3
COC(=O)C1C(=O)c2c([nH]c(C(=O)OC3CCCC3C)c2C)CC1C (configuration not stated),7.3%,26.5*,3.7%,19.4%,14.9%,66.5*
COc1ccccc1C1C2C(=O)N(c3ccccc3)C(=O)C2ON1c1ccccc1 (configuration not stated),2.4%,3.0,-5.6%,8.28µM*,1.3%,-18.5
CCC1(C(=O)c2ccc(Cl)cc2)C2c3ccccc3OC(=O)C21C(=O)Nc1ccccc1 (configuration not stated),?,0.3,-5.0%,72.1%,25.9%,-7.3
Cc1cc(N/C=C/C(=O)c2ccc(Br)cc2)no1,-2.4%,16.0*,0.3%,-14.1%,106.4%,49.4*
CC(C)(CO)CN1CCC(n2nccc2NC(=O)C2CCCC2)CC1,19.2%,-4.6,8.9%,?,0.0%,-10.3
SMILES,NS1 function inh,CHX counter,SARS PLpro yeast,Pf growth 96h,Pf growth 48h,Shiga inhibitor
Cc1c(NS(=O)(=O)c2cc(C(=O)NCCN(C)C)ccc2Cl)c(=O)n(-c2ccccc2)n1C,8.3%,-5.9,0.9%,1.1%,.,1.0
COc1ccccc1NS(=O)(=O)c1ccc(C)c(C(=O)Nc2cc(C)on2)c1,.,.,-10.8%,.,.,.
O=C(c1cc(COc2cccc3cnccc23)on1)N1CCCC(CCCO)C1 (configuration not stated),-23.9%,-2.1,-0.1%,4.6%,39.6%,-17.5
COc1ccc(C(=O)NC(C(=O)NCc2ccccn2)C(C)C)cc1 (configuration not stated),3.0%,-1.1,5.9%,-22.9%,.,-5.4
CCN(CC)CCNC(=O)c1ccc(CS(=O)(=O)c2ccccc2C)o1,4.1%,-3.9,-0.6%,27.5%,-13.9%[0.00184 µM],-5.7
C#CCOCCOCCOCCNc1nc(N2CCN(C(=O)[C@H](Cc3cc4ccccc4[nH]3)n3cc([C@@H](N)C(C)CC)nn3)CC2)nc(N2CCN(C(=O)[C@H](Cc3cc4ccccc4[nH]3)n3cc([C@@H](N)CC(C)C)nn3)CC2)n1 (some centres not stated),5.0%,-3.5,-2.3%,?,11.7µM*,-4.7
COC(=O)C1C(=O)c2c([nH]c(C(=O)OC3CCCCC3)c2C)CC1C (configuration not stated),?,30.9*,-5.4%,-13.7%,79.0%,41.5*
Cn1nc(C(=O)OCC(=O)Nc2ccc(S(N)(=O)=O)cc2)c2ccccc2c1=O,-3.8%,1.0,0.1%,-2.5%,46.7%,-3.2
CCN(CC)S(=O)(=O)c1ccc(N2CCOCC2)c(NC(=O)C2CCCC2)c1,19.0%,4.6,-2.9%,11.7µM*,?,46.1
CCOc1ccccc1OCC(=O)Nc1cc(C)on1,.,.,6.6%,.,.,.
Cn1cnnc1Sc1cc(N2CCN(S(=O)(=O)c3ccc4ccccc4c3)CC2)ccc1[N+](=O)[O-],?,11.2*,16.1%,-17.4%,?,26.4
CN(CC(=O)NCc1ccncc1)S(=O)(=O)c1ccc(F)cc1,7.4%,2.4,6.9%,.,12.7%,-25.5
Cc1ccccc1C1=NCC(=O)N(CC(=O)N2CCCCC2)c2sc(C)c(C)c21,-19.1%,-2.4,-0.4%,13.1µM*,?,8.5
COc1ccc(C(=O)NC(=S)Nc2ccc(CN3CCOCC3)cc2)cc1,-3.1%,18.3,-2.1%,?,-0.6%,46.6*
CC(=O)c1ccc(N2CCN(C(=O)Cn3cnc(S(=O)(=O)N4CCCCC4)c3)CC2)cc1,0.0%,6.5,21.0%,?,-19.1%,51.8
CC(C)c1nnc(-c2ccc(Cl)cc2)c(N(C)C)n1,-49.9%,3.0,-0.6%,9.28µM*,?,-13.5
CSc1nnc(-c2ccc(Cl)cc2Cl)o1,-4.0%,52.1*,4.5%,.,134.7%,91.1
O=C1CN(C(=O)c2ccc(F)cc2)c2ccccc2N1,-7.9%,-10.0,-2.7%,?,14.7%,-4.5
NNC(=O)C(=O)NCCCN1CCOCC1,.,-1.7,2.4%,8.8%,-5.3%,9.9
Cc1ccc(NC(=O)C[n+]2ccn(C3=C([O-])c4ccccc4C3=O)c2)cc1,-1.5%,12.2,1.5%,-3.6%,33.4%,-4.6
CCOc1ccc(-n2nc3c(Cl)nnc(C)c3c2C)cc1,4.8%,-1.8,-1.6%,0.522µM*,0.329µM*,-8.6
